A selection: hits, their analogues and other compounds. The true share with any hit is near 4.6%.
PNC inhibitor: High Content Assay for Compounds that inhibit the Assembly of the Perinucleolar Compartment; PC3M PTB-GFP, PNC prevalence imaging, 16 h; active compounds read low; activity change (PNC), negative = inhibition, % at 10 µM; actives 3.1% (n = 140,000); AID 2417, 2010;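 active = readout at or below -70, meaning at least 70% loss of cells showing the perinucleolar compartment, a nuclear body marking cancer cells; inconclusive = readout between -30 and a set limit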;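 also: plate controls were DMSO wells for no effect and camptothecin positive control wells for full effect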
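Compounds are pinned in duplicate onto adhered PC3M cells stably expressing GFP-tagged PTB and incubated 16 h at 37 C. Cells are then fixed, nuclei stained with Hoechst, and PNC-positive cells counted.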
Tau ThT inhib: qHTS for Inhibitors of Tau Fibril Formation, Thioflavin T Binding. Microtubule-associated protein tau (Homo sapiens), P10636. recombinant tau K18 P301L, heparin-induced fibrillization, ThT fluorescence. Potency, µM (titrated, usually from 57.4 µM), inactives show at the highest dose activity, negative = inhibition, most hits filed as inhibitors. actives 2.1% (n = 270,000). AID 1460, 2008; also: potency is read from the fitted curve at half-maximal effect; nearly all actives have a fitted effect of over 55% in size
Target sequence (P10636 561-689 P618L limits assumed): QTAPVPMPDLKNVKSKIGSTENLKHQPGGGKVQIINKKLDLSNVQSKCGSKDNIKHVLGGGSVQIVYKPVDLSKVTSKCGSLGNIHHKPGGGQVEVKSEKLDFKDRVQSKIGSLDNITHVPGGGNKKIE
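Heparin-induced fibrillization of the P301L-mutant K18 repeat-domain fragment of human tau was followed by ThT binding in quantitative high-throughput format.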
TR SRC2 fluor cs: Total Fluorescence Counterscreen for Inhibitors of the Interaction of Thyroid Hormone Receptor and Steroid Receptor Coregulator 2 | TRb/SRC2 Texas Red total fluorescence interference | Potency, µM (doses to about 106 µM), without a hit: top-dose fluorescence change, negative = quenching | actives 0.29% (n = 280,000) | AID 1479, 2009; active = well fitted curve in either direction with a large enough effect; inconclusive = small, poorly fitted or top-dose-only effect; also: potency is read from the fitted curve at half-maximal effect
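Human TRβ ligand-binding domain (0.6 uM) and Texas Red SRC2 peptide (20 nM) in Tris buffer with 1 uM T3 and 5% DMSO were incubated with pinned compound for 5 hr at ambient temperature. Total fluorescence was computed as S + 2P (555/632 nm).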
Tau FP inhib: qHTS for Inhibitors of Tau Fibril Formation, Fluorescence Polarization. Microtubule-associated protein tau (Homo sapiens), P10636. K18 P301L tau heparin fibrillization, Alexa594 FP, 6 h. Potency, µM (top dose mostly 57.7 µM), inactives show at the top dose activity, negative = inhibition, actives largely listed as inhibitors. actives 0.39% (n = 280,000); also: potency is read from the fitted curve at half-maximal effect; nearly all actives have a fitted effect of over 55% in size
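Steps: dispense K18 P301L tau (15 uM plus 0.24 uM Alexa 594 tracer, final) in pH 7 sodium acetate; add compound; add heparin (20 uM final); incubate 6 hr, 37 C; add ThT (30 uM final); after 1 hr ambient, read FP.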
TRb-SRC2 inh: qHTS for Inhibitors of the Interaction of Thyroid Hormone Receptor and Steroid Receptor Coregulator 2; Potency, µM (highest dose often 106 µM), for inactives: at the highest dose activity change, negative = inhibition, most hits filed as inhibitors; actives 0.065% (n = 280,000); TRbeta-SRC2 peptide binding, fluorescence polarization; receptor liganded with 1 µM T3;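 also: potency is read from the fitted curve at half-maximal effect; plate controls were bound peptide for no effect and peptide without receptor for full effect; nearly all actives have a fitted effect of over 50% in size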
Target sequence (P10828 whole entry, looked up): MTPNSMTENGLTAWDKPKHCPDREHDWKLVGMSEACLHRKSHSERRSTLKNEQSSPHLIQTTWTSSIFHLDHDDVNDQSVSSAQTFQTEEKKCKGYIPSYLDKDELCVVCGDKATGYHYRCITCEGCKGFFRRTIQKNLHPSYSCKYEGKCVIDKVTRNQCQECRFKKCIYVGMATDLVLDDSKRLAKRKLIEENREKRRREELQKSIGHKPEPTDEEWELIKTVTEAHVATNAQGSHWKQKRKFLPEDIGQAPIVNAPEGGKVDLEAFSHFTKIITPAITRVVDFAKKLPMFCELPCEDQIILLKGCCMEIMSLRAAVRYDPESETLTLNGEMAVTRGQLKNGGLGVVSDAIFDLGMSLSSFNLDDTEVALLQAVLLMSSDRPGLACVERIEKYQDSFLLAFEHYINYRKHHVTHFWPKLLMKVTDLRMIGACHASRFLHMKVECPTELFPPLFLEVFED
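Binding of a 20-amino-acid Texas Red SRC2 peptide (20 nM) to TRb ligand-binding domain (0.6 uM) with agonist T3 at 1 uM was followed by fluorescence polarization after a 5 hr room-temperature incubation.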
Tau fluor cs: Counterscreen qHTS for Inhibitors of Tau Fibril Formation, Fluorescence Polarization. actives 0.93% (n = 280,000). tau K18 P301L Alexa594 fluorescence, heparin fibrillization. Potency, µM (series often up to 57.7 µM), inactives show top-dose activity change, negative = decrease; also: potency is read from the fitted curve at half-maximal effect; nearly all actives have a fitted effect of over 55% in size
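Human tau K18 P301L (15 uM unlabeled, 0.24 uM Alexa 594-labeled) in 100 mM sodium acetate pH 7 with 20 uM heparin, 6 hr at 37 C. ThT 30 uM added, 1 hr ambient; Alexa 594 FP and total fluorescence read at 555/632 nm.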
* marks the source's active call; other numbers are inactive results; ? = inconclusive; nt = not tested or not shown; ! = a repeat was not active; [ ] = dose if it differs, or a comment. Unless noted, calls follow the shape of the dose curve; as a rule, active = well fitted curve in the direction sought with a large enough effect; inconclusive = small, poorly fitted or top-dose-only effect, or another doubt; inactive = no such curve, though single readings can be large; an effect the other way counts as inactive or inconclusive. Unless noted, % is scaled to controls: 0 for no effect and ±100 for the full control effect.

SMILES	PNC inhibitor	Tau ThT inhib	TR SRC2 fluor cs	Tau FP inhib	TRb-SRC2 inh	Tau fluor cs
COCCNC(=O)c1c(NC(=O)c2ccco2)n(Cc2ccccc2)c2nc3ccccc3nc12	?	14µM*	-5%	?	-24%	?
O=c1cc(-c2ccc(O)c(O)c2)oc2cc(O)cc(O)c12	nt	13µM*	?	7%	15%	?
CC(=O)O[C@@H]1C[C@@]2(C)C(c3ccoc3)C[C@H]3O[C@]32[C@]2(C)C(=O)C(O)=C3C(C)(C)C(=O)C=C[C@]3(C)C12 (some centres undefined)	nt	25µM*	-1%	?	-6%	-8%
CC(=O)Nc1ccc(NC(=O)Oc2ccccc2)cc1	-12	?	-1%	-5%	0%	-20%
CN1C2CCC1/C(=C/c1ccccn1)C(=O)/C2=C\c1ccccn1	-109*	4.5µM*	3%	?	-1%	-1%
C=CCc1cc(C=C2C(=O)NC(=O)NC2=O)cc(OC)c1OCc1ccc(C(=O)O)cc1	nt	?	-3%	?	-8%	-15%
C[C@@H](C(=O)O)c1ccc(-c2ccccc2)c(F)c1	nt	?	0%	-3%	3%	-26%
Cc1ccc(C(=O)c2cc(Br)ccc2N)cc1	nt	?	-2%	-2%	-7%	?
O=CC(Br)P(=O)(N1CCOCC1)N1CCOCC1 (centres undefined)	nt	10µM*	-1%	25µM*	2%	?
CN1C(=O)NC(=O)/C(=C/c2ccc([N+](=O)[O-])s2)C1=O	nt	nt	-19%	28µM*	-3%	?
CC(=O)c1cn(CCCOc2ccccc2)c2ccccc12	nt	-4%	-1%	12%	-7%	-2%
CN1CCN(c2ccc(N)c(N3CCN(C)CC3)c2)CC1	?	28µM*	18%	?	-21%	?
Oc1cccc2nc3ccccc3nc12	nt	16µM*	-6%	-11%	-12%	-21%
Cc1nonc1OCCNc1ccc([N+](=O)[O-])c2cccnc12	36	7.1µM*	-2%	-11%	-1%	?
O=C(O)C(F)(F)C(F)(F)C(F)(F)C(F)(F)C(F)(F)C(F)(F)C(F)(F)C(F)(F)F	nt	nt	126µM*![quencher]	nt	?	nt
COc1ccc(CN2CCCC(C(=O)c3ccccc3SC)C2)cc1O (centres undefined)	nt	-10%	-2%	-1%	5%	-7%
Cc1c(N=Cc2c(O)n(Cc3ccccc3)c(=O)[nH]c2=O)c(=O)n(-c2ccccc2)n1C	6	2%	-3%	-3%	-4%	5%
CN1CCc2nc3sc(C#N)c(N)c3c(-c3cccs3)c2C1	6	28µM*	-9%	?	0%	?
C/C(Cl)=C/CC1(CN2CCCC2=O)C(=O)NC(=O)NC1=O	-122*	7%	0%	-3%	-20%	13%
CCOc1ccc(NC(=O)c2cccn(Cc3cccc(Cl)c3)c2=O)cc1	nt	-5%	-32%	?	0%	-15%
CN1C(=O)C(=Cc2ccc(N(C)C)c([N+](=O)[O-])c2)C(=O)N(C)C1=O	nt	?	2%	-10%	-16%	-27%
CCCCn1c(O)c(C(CC)=NCCN2CCOCC2)c(=O)[nH]c1=O	0	?	2%	-8%	-26%	-19%
O=C(C[N+]12CCC(CC1)C(OC(=O)c1ccccc1)C2)c1ccc([N+](=O)[O-])cc1 (centres undefined)	nt	-18%	-3%	8%	-4%	-5%
CCOC(=O)C1=C(C)OC(N)=C(C(=O)OCC)[C@@]12C(=O)N(CC(N)=O)c1ccccc12	43	?	-1%	?	-5%	-18%
CC(=O)OC1C[C@@]2(C)C(c3ccoc3)C[C@H]3O[C@@]32[C@@]2(C)C(=O)C(O)=C3C(C)(C)C(=O)C=C[C@]3(C)C12 (some centres undefined)	nt	8.9µM*	0%	?	-4%	-17%
SMILES	PNC inhibitor	Tau ThT inhib	TR SRC2 fluor cs	Tau FP inhib	TRb-SRC2 inh	Tau fluor cs
CCC(=NCc1ccco1)c1c(O)[nH]c(=O)[nH]c1=O	36	-2%	1%	-4%	-3%	-5%
c1ccc2c(c1)CC1CNCc3cccc(c31)S2 (centres undefined)	-117*	-8%	0%	6%	-5%	3%
N#CC(C#N)=NNc1cccc(Cl)c1	nt	4.5µM*	-8%	?	11%	?
C=C(C)C1CCC(C)=CC1c1c(O)cc(O)cc1CCCCC (centres undefined)	nt	?	-2%	8%	-4%	28µM*[quencher]
COP(=S)(OC)SCN1C(=O)c2ccccc2C1=O	-24	35µM*	-3%	?	3%	-19%
O=C1NC(=O)C(=O)C(=O)N1	nt	2.5µM*	-13%	2.8µM*	-29%	-25%
CC1(C)Cc2c(sc3c2C(=O)NC(c2cccnc2)N3)CO1 (centres undefined)	-101*	?	2%	-6%	-12%	-4%
CC(=O)c1ccc(-c2ccccc2)cc1	-88*	?	-3%	9%	-1%	-5%
CCN1C(=O)C(=Cc2ccc(C)s2)C(=O)N(CC)C1=S	50	14µM*	-2%	?	-5%	-29%
Cc1cc(C=C2C(=O)NC(=S)NC2=O)c(C)n1-c1ccc2c(c1)OCO2	?	14µM*	28184µM*[quencher]	-8%	-9%	?
O=C1NC(=O)C(=Cc2cc3c(cc2[N+](=O)[O-])OCO3)C(=O)N1	nt	13µM*	-2%	28µM*	3%	-18%
O=c1[nH]c(=S)n(C2CC2)c(O)c1/C=N/Nc1ccccc1	-11	11µM*	10%	?	7%	-29%
Cc1ccsc1C(=O)C1CCCN(Cc2cnc(N)nc2)C1 (centres undefined)	nt	-7%	1%	-3%	-9%	-9%
CCOP(=S)(OCC)SC(CCl)N1C(=O)c2ccccc2C1=O (centres undefined)	nt	nt	-3%[201 µM]	nt	-4%[201 µM]	nt
O=C(O[C@@H]1Cc2c(O)cc(O)cc2O[C@@H]1c1cc(O)c(O)c(O)c1)c1cc(O)c(O)c(O)c1	nt	13µM*	-9%[201 µM]	?	4%[201 µM]	14µM*[quencher]
Cc1ccccc1O	nt	nt	-2%[201 µM]	nt	3%[201 µM]	nt
COC[C@H]1OC(=O)c2coc3c2[C@@]1(C)C1=C(C3=O)C2CCC(=O)[C@@]2(C)C[C@H]1OC(C)=O (some centres undefined)	nt	18µM*!	45µM*![fluorescent]	?	35µM*	?
CNCC(O)c1ccc(O)cc1 (centres undefined)	7	0%	-4%	2%	-4%	3%
CCC12CN3CC(CC)(CN(C1)C3c1ccccn1)C2=O (centres undefined)	nt	-2%	0%	-4%	-7%	-2%
O=c1[nH]sc2cc(F)ccc12	nt	11µM*	-1%	28µM*	-6%	-25%
